Most compounds without a hit are left out; they make up all but 18% or so of the library.
TDP1 cell noCPT = qHTS for Inhibitors of human tyrosyl-DNA phosphodiesterase 1 (TDP1): qHTS in cells in absence of CPT; actives 15% (n = 420,000); Potency, µM (doses to about 46.2 µM), for the others: at the top dose activity change, negative = growth inhibition, usual class: inhibitors; DT40 Tdp1-/- hTDP1 cells, no CPT, ATP luminescence, 48 h; further: potency means the concentration at half of the fitted maximal effect; on the % scale 0 is the no-effect control and ±100 the full control effect; nearly all actives have a fitted effect of over 55% in size
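Chicken DT40 Tdp1-/- cells complemented with human TDP1, screened without camptothecin (DMSO vehicle only), 400 cells/well. Compounds pin-transferred, cells incubated at 37 °C for at least 48 hr. Growth read as ATP-dependent luminescence (CellTiter-Glo, 30 min at RT).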
TGFb SMAD3 inh = blocks TGF-b signaling; AID 588855; HepG2 CAGA-GFP TGF-b/SMAD3 reporter, GFP fluorescence, 18 h; TGF-beta stimulated, 500 pg/mL final; Potency, µM (series often up to 46.1 µM), for the others: at the top dose activity, negative = inhibition, actives largely listed as inhibitors; actives 1.2% (n = 410,000); further: potency means the concentration at half of the fitted maximal effect; on the % scale 0 is the no-effect control and ±100 the full control effect; nearly all actives have a fitted effect of over 65% in size
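TGF-beta reporter screen: HEPG2 CAGA-GFP, 1% FBS, 500 pg/mL TGF-beta final, 18 h; per-cell GFP summed per well; curves fitted and categorized by class.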
HepG2 tox = kills HepG2 cells in TGF-b inhibitor counter-screen. HepG2 CAGA-GFP viability, ATP luminescence, 18 h. Potency, µM (highest dose often 46.1 µM), inactives show at the highest dose activity change, negative = cytotoxicity, hits mostly cytotoxic. actives 0.76% (n = 410,000). AID 588856; further: potency means the concentration at half of the fitted maximal effect
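CellTiter-Glo luminescence gave cytotoxicity after 18 hours at 37 degrees C. The cells were HepG2 CAGA-GFP in 1% FBS DMEM, stimulated with 500 pg/mL TGF-beta after compound addition. %Activity was normalised to no-cell wells (complete cell-killing) and DMSO (no toxicity), and curves were fitted and classified.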
IL-1B inflam inh = inhibitors of inflammasome signaling (IL-1 beta secretion) | THP-1 LPS/ATP IL-1B secretion, AlphaLISA, 16 h; hits give low values | activity change, % at 57.5 µM | actives 4.7% (n = 360,000) | AID 743279; in the data active means activity change below about -50%; inconclusive means mostly about -30% to -49%; further: on the % scale 0 is the no-effect control and ±100 the full control effect
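THP-1 cells pretreated 1 hr with compounds (up to 57.5 uM final), then stimulated with LPS (250 ng/mL final) plus ATP (1.25 mM final); secreted IL-1B measured by AlphaLISA after 16 hr, decreased signal indicating inhibition.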
TDP1 block = inhibitors of human tyrosyl-DNA phosphodiesterase TDP1 | Q9NUW8 | recombinant TDP1, AlphaScreen DNA substrate cleavage | Potency, µM (titrated, usually from 130 µM), for inactives: top-dose activity change, negative = inhibition, usual class: inhibitors | actives 0.28% (n = 350,000) | AID 485290; further: potency means the concentration at half of the fitted maximal effect; on the % scale 0 is the no-effect control and ±100 the full control effect; nearly all actives have a fitted effect of over 40% in size
Target sequence (Q9NUW8 whole entry, looked up): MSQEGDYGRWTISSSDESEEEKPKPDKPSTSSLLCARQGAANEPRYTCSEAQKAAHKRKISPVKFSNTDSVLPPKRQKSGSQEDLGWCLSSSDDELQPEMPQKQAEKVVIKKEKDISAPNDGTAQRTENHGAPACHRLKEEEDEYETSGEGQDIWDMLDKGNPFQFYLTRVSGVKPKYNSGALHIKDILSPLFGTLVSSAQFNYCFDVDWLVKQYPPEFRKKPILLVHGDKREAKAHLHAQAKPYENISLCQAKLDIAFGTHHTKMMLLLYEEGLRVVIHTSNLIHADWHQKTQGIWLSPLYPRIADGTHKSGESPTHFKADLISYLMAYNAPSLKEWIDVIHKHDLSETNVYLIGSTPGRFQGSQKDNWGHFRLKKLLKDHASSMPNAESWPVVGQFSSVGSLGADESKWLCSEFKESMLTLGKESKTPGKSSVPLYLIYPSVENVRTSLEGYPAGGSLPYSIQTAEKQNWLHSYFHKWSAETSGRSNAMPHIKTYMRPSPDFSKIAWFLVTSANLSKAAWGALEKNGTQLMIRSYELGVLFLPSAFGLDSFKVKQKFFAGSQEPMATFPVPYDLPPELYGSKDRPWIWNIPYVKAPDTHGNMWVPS
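Signal: AlphaScreen proximity between streptavidin donor and anti-FITC acceptor beads on intact substrate. Reaction: Tdp1 1 nM, substrate 15 nM final, 5 min RT after 15 min compound preincubation.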
TDP1 cell CPT = DT40-hTDP1 cell growth loss with CPT; actives 12% (n = 420,000); chicken DT40 Tdp1-/-;hTDP1 cells + 20 nM CPT, ATP luminescence, 48 h; AID 686979; Potency, µM (titrated, usually from 46.2 µM), for inactives: top-dose activity change, negative = growth inhibition, usual class: inhibitors; further: potency means the concentration at half of the fitted maximal effect; on the % scale 0 is the no-effect control and ±100 the full control effect; nearly all actives have a fitted effect of over 55% in size
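Chicken DT40 Tdp1-/- cells stably complemented with human TDP1 were seeded at 400 cells/well in medium containing 20 nM camptothecin, exposed to pin-transferred compounds, and grown at 37 °C for at least 48 hr. Viability was read as ATP luminescence.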
Active calls of the source: *; i = inactive; u = inconclusive; x = not tested or not shown; [ ] = remark or other dose. Unless noted, the call rests on the fitted dose curve; in most records, active means well fitted curve in the direction sought with a large enough effect; inconclusive means small, poorly fitted or top-dose-only effect, or another doubt; inactive means no such curve, though single readings can be large; an effect the other way counts as inactive or inconclusive.

SMILES	TDP1 cell noCPT	TGFb SMAD3 inh	HepG2 tox	IL-1B inflam inh	TDP1 block	TDP1 cell CPT
Cc1ccc(NC(=S)NCCN(C2CCCCC2)C2CCCC2)cc1	u	u	-49%	-11	3%	u
CCCCCCN1C[C@H](O)[C@@H](n2cc(-c3ccc(F)cc3)nn2)C[C@@H]1c1ccc(Cl)cc1	18µM*	u	-40%	-27	x	u
O=C(NCC1CCCO1)c1ccc(Oc2ccc([N+](=O)[O-])cc2)cc1 (stereo unspecified)	23µM*	25%	1%	-10	-5%	u
N#Cc1cccc(NC(=O)N2CCCC3(CCN(S(=O)(=O)c4ccccc4)CC3)C2)c1	-28%	x	x	x	x	6%
O=C(NCCS(=O)(=O)N1CCCCCC1)c1ccccc1	-8%	18%	5%	-10	-9%[0.505 µM]	-1%
O=C(COc1ccc(S(=O)(=O)N2CCCCC2)cc1Cl)N1CCOCC1	-19%	13%	-1%	1	11%	0%
CC(=O)Nc1ccc(NC(=O)C(C)OC(=O)CCC2CCCC2)cc1 (stereo unspecified)	-30%	-9%	-6%	24	x	15%
O=C(CC1CCCCC1)N1CCCC(c2nc(-c3ccc(S(=O)(=O)N4CCCC4)cc3)no2)C1 (stereo unspecified)	16µM*	u	-39%	-77*	1%	23µM*
COCCn1nnnc1C(c1cc2c(C)cc(C)cc2[nH]c1=O)N1CCCCCC1 (stereo unspecified)	18µM*	-17%	-36%	-19	x	23µM*
CCOC(=O)c1ccc(-n2c(N)c(C(=O)OC)c3nc4ccccc4nc32)cc1	7.3µM*	-22%	-15%	x	7%	5.8µM*
CCN(CC)CCN(C(=O)c1ccc(C(=O)c2ccccc2)cc1)c1nc2c(OC)cccc2s1	-23%	1%	-14%	-66*	10%	u
Cc1cc(C)nc(N(C#N)CN2C(=O)c3ccccc3S2(=O)=O)n1	15µM*	u	-2%	-14	-2%	u
O=C(/C=C\c1ccco1)Nc1cc([N+](=O)[O-])ccc1F	1.6µM*	u	20%	22	1%	2.1µM*
CC(=O)N1CCN(C(=O)c2cc(S(=O)(=O)NCc3ccccc3)ccc2C)CC1	-3%	4%	-1%	3	3%	-9%
CC(=O)N/N=C/c1cc([N+](=O)[O-])ccc1OCCOc1ccccc1	16µM*	-3%	-4%	12	9%	u
COc1cccc(-n2c(=O)n(Cc3ccccc3)c(=O)c3[nH]cnc32)c1	-3%	-20%	25%	-4	1%	-12%
CC(C)c1ccc(NC(=O)Cn2cc(S(=O)(=O)N3CCN(c4ccccc4F)CC3)c3ccccc3c2=O)cc1	u	-11%	1%	x	2%	-2%
Cc1ccc(C)c(Cn2c(=O)n(Cc3ccccc3)c(=O)c3sc4ccccc4c32)c1	2%	18%	0%	x	6%	6%
CC/C(=N\NC(=O)c1ccc(-c2ccccc2)cc1)C12CC3CC(CC(C3)C1)C2	13µM*	-12%	-25%	12	-1%	-14%
O=C(N/N=C1\CC(c2ccccc2)Oc2ccccc21)c1cccnc1 (stereo unspecified)	21µM*	-24%	-24%	67	8%	u
O=C(CCN1CCN(c2ccccc2)CC1)NNC(=S)Nc1ccccc1Cl	6%	-1%	6%	33	3%	7%
CCCN1CCN(c2ncnc3sc(C(=O)Nc4ccc(OC(F)(F)F)cc4)c(C)c23)CC1	21µM*	22µM*	-112%	x	1%	u
Cc1c(C(=O)N2CCN(C)CC2)oc2ccc(Br)cc12	-23%	1%	-5%	u	x	-27%
CC(=O)c1cccc(Nc2nc(-c3ccccc3)cs2)c1	u	1%	-9%	-1	2%	u
Cc1cccc(C)c1OCC(=O)Nc1nc(-c2ccc(Br)cc2)ns1	16µM*	-10%	-3%	x	-3%	u
SMILES	TDP1 cell noCPT	TGFb SMAD3 inh	HepG2 tox	IL-1B inflam inh	TDP1 block	TDP1 cell CPT
COc1ccc(C2=CSC3=NCCN23)cc1Br	u	-3%	-29%	x	x	14%
COC(=O)c1sccc1S(=O)(=O)N(CC(=O)Nc1ccccc1C)c1ccc(Cl)cc1	u	u	-35%	x	6%	u
COc1ccc(CCNC(=O)C2CCC(=O)N(CC3CCCCC3)C2)cc1 (stereo unspecified)	-5%	-17%	-10%	8	5%	u
COC(CNC(=O)C(=O)Nc1cc2c3c(c1)CCN3C(=O)CC2)OC	33%	-3%	-6%	-24	1%	-4%
COc1ccc(OC)c(NC(=O)COCc2cc(-c3ccc(F)cc3)on2)c1	u	36%	2%	x	5%	18µM*
CCCCOc1ccc(/C=C(\C#N)C(=O)NC2CC2)cc1	29µM*	30%	0%	-17	x	u
Cc1[nH]n2c(=O)cc(C(C)(C)C)nc2c1-c1ccccc1	5.2µM*	-2%	-36%	34	9%	4.6µM*
CC(C)(C)C(=O)NC(=S)Nc1sc2c(c1C#N)CCCCC2	23µM*	-14%	-30%	-3	3%	u
CCOc1cccc(CNc2ccc(O)cc2)c1OCc1ccc(Cl)cc1Cl	21µM*	u	-38%	u	4%	15µM*
COc1ccc(NC(=O)N2CC[C@@]3(CCCN(C(=O)c4cccc(F)c4)C3)C2)cc1	-12%	x	x	x	x	u
Clc1nc(NC2CCCCC2)c2cn[nH]c2n1	-17%	-5%	2%	49	x	-22%
COc1ccc(-c2oc3cc(O)c(OC)c(O)c3c(=O)c2OC)cc1	13µM*	10%	0%	48	x	10µM*
COc1ccc(Oc2nc(SC)nc3ccccc23)cc1	u	u	-1%	-19	3%	u
CCOc1ccccc1NC(=O)CSc1n[nH]c(=O)n1-c1ccccc1	u	5%	-6%	14	x	u
CC(C)(C)C1COc2ccccc2N1C(=O)c1cccc(Cl)c1 (stereo unspecified)	23µM*	-18%	-42%	8	x	u
COCCNC(=O)C1CCCN(Cc2ccc(C#N)cc2)CC1 (stereo unspecified)	-13%	4%	-24%	10	x	-26%
O=C(NC(=O)c1ccccc1O)c1ccc(C(F)(F)F)cc1	7.3µM*	1%	-26%	-69*	x	12µM*

Source: PubChem BioAssay
